Results filed as inconclusive are left out. The source made the active and inactive calls. Rule for the calls: active = hit-call score of the fitted dose curve at least 0.9, where 1 is the maximum; inconclusive = response in the unintended direction; inactive = score below 0.9.

Chain of human Mitogen- and Stress-activated Protein Kinase-1 (Msk1), RPS6KA5 (gene 9252) (O75582 whole entry, looked up): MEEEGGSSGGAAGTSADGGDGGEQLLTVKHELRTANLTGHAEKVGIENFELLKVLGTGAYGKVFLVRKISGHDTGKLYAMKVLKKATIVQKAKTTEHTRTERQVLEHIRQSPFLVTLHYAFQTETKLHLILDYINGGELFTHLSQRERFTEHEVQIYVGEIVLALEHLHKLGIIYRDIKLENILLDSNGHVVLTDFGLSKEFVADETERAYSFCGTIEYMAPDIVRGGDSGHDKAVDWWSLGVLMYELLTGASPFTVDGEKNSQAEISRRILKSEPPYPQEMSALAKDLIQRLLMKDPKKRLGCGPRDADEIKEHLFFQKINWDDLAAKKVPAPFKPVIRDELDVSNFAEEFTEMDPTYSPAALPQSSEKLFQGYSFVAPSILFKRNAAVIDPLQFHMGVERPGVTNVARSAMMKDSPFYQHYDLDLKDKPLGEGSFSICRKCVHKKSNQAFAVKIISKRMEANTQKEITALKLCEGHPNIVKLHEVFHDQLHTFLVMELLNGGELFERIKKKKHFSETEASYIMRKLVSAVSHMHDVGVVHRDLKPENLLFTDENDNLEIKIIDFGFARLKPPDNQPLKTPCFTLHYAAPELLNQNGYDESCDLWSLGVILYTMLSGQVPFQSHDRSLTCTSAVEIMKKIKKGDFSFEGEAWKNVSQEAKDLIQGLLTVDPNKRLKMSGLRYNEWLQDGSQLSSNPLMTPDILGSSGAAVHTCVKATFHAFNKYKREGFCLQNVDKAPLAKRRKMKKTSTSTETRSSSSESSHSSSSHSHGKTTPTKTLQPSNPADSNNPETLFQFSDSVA

One assay addresses human Mitogen- and Stress-activated Protein Kinase-1 (Msk1), RPS6KA5 (gene 9252) (UniProt O75582). In words: NVS_ENZ_hMsk1: NovaScreen (NVS) Enzymatic Assay for human Mitogen- and Stress-activated Protein Kinase-1 (Msk1) (AID 2283187). The method, boiled down: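 Chemicals first run in duplicate at 25 uM, with actives followed up in singleton concentration series to 50 uM maximum. Enzyme activity came from substrate/product mobility-shift separation with fluorescence detection after 1 h incubation of the recombinant protein.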
Consider `Cc1ccc(N)cc1O`, for which the compound was called inactive. The same measure, in the same setting: the value for `O=C(O)CC(O)C(=O)O` (configuration not stated) was “inactive”; that for `CC(C)c1cccc(C(C)C)c1N1C(=O)c2ccc(O)cc2C1=O` was “inactive”.

The target of another assay is human Matrix Metalloproteinase-9 (MMP9), MMP9 (gene 4318) (UniProt P14780). As to the kind of experiment: NVS_ENZ_hMMP9: NovaScreen (NVS) Enzymatic Assay for human Matrix Metalloproteinase-9 (MMP9) (AID 2283190).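 Note: cell-free recombinant MMP9 protease activity read by fluorescent substrate signal; active means inhibition seen as loss of fluorescence signal versus DMSO.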 Summed up: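 Extracted enzyme, fluorescent substrate, 1 h post-dose read. Single conc 25 uM in duplicate, then concentration series for actives. Activity = signal loss relative to DMSO negative control.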
Chain of human Matrix Metalloproteinase-9 (MMP9), MMP9 (gene 4318) (P14780 whole entry, looked up): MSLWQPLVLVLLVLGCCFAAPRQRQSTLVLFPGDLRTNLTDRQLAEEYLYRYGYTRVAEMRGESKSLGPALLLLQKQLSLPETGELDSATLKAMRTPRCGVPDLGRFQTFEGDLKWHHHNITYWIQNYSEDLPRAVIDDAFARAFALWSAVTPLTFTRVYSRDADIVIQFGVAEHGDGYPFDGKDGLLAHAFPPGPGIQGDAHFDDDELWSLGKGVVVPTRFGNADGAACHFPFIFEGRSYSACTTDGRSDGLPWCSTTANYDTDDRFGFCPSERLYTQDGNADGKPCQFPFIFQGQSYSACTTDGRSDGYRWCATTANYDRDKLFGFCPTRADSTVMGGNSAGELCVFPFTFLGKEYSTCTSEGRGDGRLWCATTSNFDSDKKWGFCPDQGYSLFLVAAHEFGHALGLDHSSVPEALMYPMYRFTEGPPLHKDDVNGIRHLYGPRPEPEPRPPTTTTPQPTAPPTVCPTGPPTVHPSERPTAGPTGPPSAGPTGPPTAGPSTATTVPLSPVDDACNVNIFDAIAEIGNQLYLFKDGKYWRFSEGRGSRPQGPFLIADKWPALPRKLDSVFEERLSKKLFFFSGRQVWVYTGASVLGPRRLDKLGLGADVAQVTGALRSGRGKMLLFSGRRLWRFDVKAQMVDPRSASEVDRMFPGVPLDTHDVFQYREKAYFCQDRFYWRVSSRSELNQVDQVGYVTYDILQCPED
Regarding `CC[C@H](C)C(=O)O[C@H]1C[C@@H](C)C=C2C=C[C@H](C)[C@H](CC[C@@H]3C[C@@H](O)CC(=O)O3)[C@H]21`, the compound was called inactive. As usually defined, the AC50 is the midpoint of the concentration-response curve, whichever way the signal moves. Consider `CCOC(=O)c1ccc(C2CCC(NC[C@H](O)COc3ccc(O)c(NS(C)(=O)=O)c3)CC2)cc1` (some centres not stated), for which the AC50 was 12.7 µM (active). Regarding `COC(=O)CC(=O)OC`, the result was inactive. On to `O=C(O)CCN(C1(C(=O)NO)CCCC1)S(=O)(=O)c1ccc(Oc2ccc(F)cc2)cc1`, for which the AC50 was 0.00365 µM (active). For the compound `CNS(=O)(=O)c1cc(C(=O)N2CCC(CCN3C4CCC3CC(n3c(C)nc5ccccc53)C4)(c3cccc(F)c3)CC2)c(Cl)cc1F` (configuration not stated), the AC50 is 8.37 µM (active). Still for that read-out and setting: the value for `CCc1cc(SCc2sc(-c3ccc(C(F)(F)F)cc3)nc2CN2CCN(c3ccc(OC)cc3)CC2)ccc1OCC(=O)O` was 8.8 µM (active). In the case of `CCCCC(CC)COC(=O)c1ccc(C(=O)OCC(CC)CCCC)cc1` (configuration not stated), the compound was classed as inactive. The same measure, in the same setting: the value for `Fc1ccccc1[C@@H](F)COC1CCC(Nc2ncnc3[nH]ncc23)CC1` (some centres not stated) was “inactive”; that for `COCCOCCOCCOC` was “inactive”. The same measure, in the same setting: the value for `NC(=O)NO` was “inactive”. In the case of `O=C(O)c1cc(N=Nc2ccc(S(=O)(=O)Nc3ccccn3)cc2)ccc1O`, the AC50 is 7.16 µM (active).

The next assay addresses cAMP-dependent protein kinase catalytic subunit alpha (Homo sapiens) (UniProt P17612). As to the kind of experiment: NVS_ENZ_hPKA: NovaScreen (NVS) Enzymatic Assay for human Protein Kinase A (PKA) (AID 2283192). Summed up:
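Cell-free kinase activity read by fluorescence after mobility-shift separation of substrate and product, 1 h post-dosing. Single-concentration duplicate screen (25 uM) preceded singleton concentration series (top 50 uM); loss of signal versus DMSO.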
Take `Cc1ccc(N)cc1O`: the result was inactive.

For `COc1ccc2sc(C(=O)Nc3nnn[nH]3)c(OC(C)C)c2c1`, the AC50 is 13.2 µM (active). Regarding `CC(=O)c1ccc2c(c1)[C@H](NC(=O)c1ccc(F)cc1)[C@@H](O)C(C)(C)O2`, the call was inactive.

In the case of `CN(C)c1ccc(Cc2ccc(N(C)C)cc2)cc1`, the call was inactive.

Turning to `O=C(O)c1cc(N=Nc2ccc(S(=O)(=O)Nc3ccccn3)cc2)ccc1O`, the compound was classed as inactive. With `CN(C)c1ccc(N=NS(=O)(=O)O)cc1`, the compound was classed as inactive. Still for that read-out and setting: the value for `O=C(O)c1cccc(Oc2ccccc2)c1` was “inactive”.

A further assay concerns the target human Phosphodiesterase 5 (PDE5), PDE5A (gene 8654) (UniProt O76074). As to the kind of experiment: NVS_ENZ_hPDE5: NovaScreen (NVS) Enzymatic Assay for human Phosphodiesterase 5 (PDE5) (AID 2283194). The method, boiled down:
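Screening began in duplicate at 25 uM, with actives taken into concentration-response. Enzyme activity of recombinant PDE5 toward its substrate was measured at 1 h by fluorescence mobility-shift detection, relative to DMSO controls.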
Turning to `CC[C@H](C)C(=O)O[C@H]1C[C@@H](C)C=C2C=C[C@H](C)[C@H](CC[C@@H]3C[C@@H](O)CC(=O)O3)[C@H]21`, the compound was classed as inactive. Same read-out and setting: the value for `Cc1ccc(N)cc1O` was “inactive”.

In the case of `COc1ccc2sc(C(=O)Nc3nnn[nH]3)c(OC(C)C)c2c1`, the AC50 was 0.476 µM (active). On to `CC(=O)c1ccc2c(c1)[C@H](NC(=O)c1ccc(F)cc1)[C@@H](O)C(C)(C)O2`, for which the call was inactive. For the compound `CC/C(=C\C(=N/O)C(N)=O)C(C)[N+](=O)[O-]` (configuration not stated), the AC50 was 40.1 µM (active). Turning to `O=C(O)c1cccc(N(Cc2cccnc2)c2ccc(OC(F)F)c(OC(F)F)c2)c1`, the AC50 was 3.28 µM (active). Regarding `O=C(O)c1cc(N=Nc2ccc(S(=O)(=O)Nc3ccccn3)cc2)ccc1O`, the outcome was inactive.

Consider `C=CCCCCCCCCC(=O)O`, for which the result was inactive. The same measure, in the same setting: as for `CN(C)c1ccc(N=NS(=O)(=O)O)cc1`, the entry is “inactive”.

In the case of `COc1ccc(-n2nc(C(F)F)cc2-c2ccc(S(C)=O)cc2)cc1` (configuration not stated), the AC50 is 12.9 µM (active). As to `O=C(O)c1cccc(Oc2ccccc2)c1`, the result was inactive.

The values are drawn from PubChem BioAssay (EPA / NIEHS).
